Source: PubChem
Rows were chosen to be rich in hits. Some 4.6% of all compounds tested hit in one or more screens of this group.
Vaccinia Venus – inhibitors of vaccinia virus (Venus reporter). Vaccinia virus Venus reporter expression, fluorescence. Potency, µM (doses to about 36.5 µM), for the others: at the top dose activity change, negative = inhibition, usual class: inhibitors. 0.46% of 330,000 active; calls by dose curve; tested in A549 cells; further: nearly all actives have a fitted effect of over 30% in size
HCV inhibitor – inhibitors of hepatitis C virus infection; Huh7.5.1 HCVcc-Cre infection, luciferase reporter, 44 h; Potency, µM (titrated, usually from 41.8 µM), for inactives: top-dose activity change, negative = inhibition, actives largely listed as inhibitors; 3.4% of 340,000 active; AID 651820; active means well fitted inhibition curve with a large enough effect; inconclusive means small, poorly fitted or top-dose-only effect, or another doubt; inactive means no such curve, though single readings can be large or run the other way
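A cell-based infection assay in which seeded cells (1,000 per well) receive test compound after 4 h, are inoculated with HCVcc-Cre at approximately 0.5 moi, and are incubated 44 h before luminescence detection.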
MARV entry inh – blocks Marburg virus binding to or entry into cells | Marburg virus pseudotyped entry inhibition, cell reporter | Potency, µM (series often up to 37.8 µM), inactives show at the highest dose activity change, negative = inhibition, usual class: inhibitors | 1.8% of 300,000 active; calls by dose curve; tested in HEK293 cells
Vaccinia mCherry – inhibitors of vaccinia virus infection (mCherry reporter signal); Vaccinia virus mCherry reporter infection, fluorescence; Potency, µM (doses to about 36.5 µM), for the others: at the highest dose activity change, negative = inhibition, actives largely listed as inhibitors; 0.63% of 310,000 active; AID 720579; calls by dose curve; tested in A549 cells; further: nearly all actives have a fitted effect of over 35% in size
Lassa entry inh – inhibitors of Lassa virus binding or cell entry; 1.2% of 300,000 active; Potency, µM (highest dose often 37.9 µM), for the others: top-dose activity change, negative = inhibition, hits mostly inhibitors; AID 540256; Lassa virus pseudotype entry inhibition, cell reporter; calls by dose curve; tested in HEK293 cells; further: nearly all actives have a fitted effect of over 50% in size
Active calls of the source: *; i = inactive; ? = inconclusive; . = no result given; ! = a repeat was not active; [ ] = remark or other dose. On the % scale 0 is the no-effect control and ±100 the full control effect; potency means the concentration at half of the fitted maximal effect.

SMILES	Vaccinia Venus	HCV inhibitor	MARV entry inh	Vaccinia mCherry	Lassa entry inh
CCN1C(=O)[C@@H]2[C@H]3[C@H](O)[C@H](O)CC(=NO[C@@H](C)c4cc(-c5c(C)cc(C)cc5C)no4)[C@@H]3CC[C@H]2C1=O	.	.	-12.7%[14.2 µM]	.	.
Cc1cc(C)c2c(n1)nn1c(NCCOCCO)cc(C)nc21	-8.3%	5.3%	3.7%	-5.8%	0.1%
Cc1cccc(Cn2ncc(Cl)c(Cl)c2=O)c1	.	3.55µM*	?	.	?
Cn1c(=O)c2c(SCC(=O)c3ccccc3)nc(C3CC3)nc2n(C)c1=O	-9.3%	0.7%	.	-11.4%	.
O=C(CSc1nnc(-c2cccs2)n1-c1ccccc1)N1CCCc2ccccc21	.	?	11.6µM*	.	?
CC(C)Cc1nc2oc3c(NCCCN4CCOCC4)ncnc3c2c2c1CCC2	.	10µM*	?	.	?
CN1CCN(c2ccc(-c3cccc(NC(=O)COc4ccc(Cl)cc4Cl)c3)nn2)CC1	-4.9%	11.2µM*	?	-20.7%	4.47µM*
Cc1ccc(-c2noc(CCC(=O)N3CCN(c4cccc(C(F)(F)F)c4)CC3)n2)cc1	?	11.2µM*!	?	.	?
O=C(NC(=O)N1CCN(c2ccc(F)cc2)CC1)c1ccccc1	-9.9%	.	?	-19.8%	-38.7%[14.3 µM]
CCN(C(=O)c1ccco1)c1nc(CC(=O)Nc2ccc(Cl)cc2)cs1	-11.2%	?	-27.1%	-17.0%	-25.0%
Nc1nc2nc[nH]c2c(=O)[nH]1	-15.5%	5.01µM*	.	i	.
CCOCCCn1c(SCC(=O)Nc2cc(C)ccc2C)nc2c(oc3ccccc32)c1=O	12.4%	.	13.3%[46.1 µM]	-4.2%	.
CCOC(=O)c1c(C)n(CC(O)CN(C)C)c2cc(Br)c(OC)cc12 (configuration not stated)	-20.3%	?	?	i	-8.6%[46.1 µM]
CCOC(=O)c1c(NC(=O)c2ccc(-n3cnnn3)cc2)sc2c1CCCC2	-8.3%	?	?	-12.4%	15.8µM*
Cc1ccc(CSCCC(=O)NCc2ccc(F)cc2Cl)cc1	-7.2%	.	.	i	-15.2%[46.1 µM]
CCC(=O)N1CCN(c2ccc(NC(=O)COc3ccccc3Cl)cc2)CC1	.	11.2µM*	?	.	?
Cc1cc(Cl)ccc1NC(=O)CCn1nc(C)c2c(C)n(-c3ccccc3)nc2c1=O	-11.6%	.	.	-18.3%	-2.1%[46.1 µM]
COc1cc(OC)cc(-c2cc3nc(C)cc(N4CCN(C(=O)c5ccco5)CC4)n3n2)c1	.	.	-5.7%	.	.
C=C1C(=O)O[C@H]2[C@H]1[C@H](OC(=O)CC(=O)O[C@@H]1C[C@@H](C)[C@@H]3C=CC(=O)[C@@]3(C)[C@H]3OC(=O)C(=C)[C@H]13)C[C@@H](C)[C@H]1C=CC(=O)[C@]12C	-26.7%	?	.	?	.
CCOC(=O)c1c(CN2CCOCC2)n(-c2ccccc2)c2cc(Br)c(O)cc12	.	-7.0%	12.2%	.	-5.4%
C/C(=N\NC(=O)COc1cccc(C)c1)c1ccc2ccccc2c1O	.	11.2µM*	.	.	.
COCCn1nnnc1C(c1ccc(C)cc1)N1CCN(Cc2ccc3c(c2)OCO3)CC1 (configuration not stated)	-16.5%	-26.5%	?	-19.9%	0.8%
COc1ccc(CCn2c(C)cc(C(=O)CSc3nc(N)cc(=O)[nH]3)c2C)cc1	?	11.2µM*	?	-12.1%	?
COc1ccc(C(=O)N/N=C/c2ccc(OC)c(COc3c(F)c(F)cc(F)c3F)c2)cc1	-11.6%	2.24µM*	5.4%[46.1 µM]	?	-24.0%[46.1 µM]
CN1CCC(CO)(Cc2ccccc2)CC1	.	15.9%	.	.	.
SMILES	Vaccinia Venus	HCV inhibitor	MARV entry inh	Vaccinia mCherry	Lassa entry inh
Cc1cc(Cl)ccc1OCC(=O)Nc1cccc(S(=O)(=O)N2CCCC2)c1	.	7.94µM*	.	.	.
CC1(C)C(C=C(Cl)Cl)C1C(=O)Nc1ccc([N+](=O)[O-])cc1 (configuration not stated)	17.8µM*	?	?	?	?
COC(=O)c1cc(CNC(=O)c2cnsn2)cc(NC(=O)c2ccccc2OC)c1	-9.7%	.	.	-22.0%	.
O=C1C(C(=O)N(c2ccccc2)C2CCCCC2)C=NC2SCCN12 (configuration not stated)	.	.	16.2%	.	.
CCN(C[C@H]1N[C@@](CC)(C(=O)OC)[C@H]2C(=O)N(C)C(=O)[C@@H]12)C(=O)Nc1ccc(OC)cc1	0.0%	-55.4%	.	i	.
OC(c1cccnc1)c1ccc2c(c1)CN(Cc1cccc3c1OCO3)CCO2 (configuration not stated)	-9.8%	.	.	-1.2%	.
Nc1ccc(-n2c(N)c(C(=O)NCc3ccc4c(c3)OCO4)c3nc4ccccc4nc32)cc1	-25.5%	2.51µM*	?	?	-5.8%
CCOC(=O)N1CCC(Nc2c(N3CCN(c4cc(Cl)ccc4C)CC3)c(=O)c2=O)CC1	-0.6%	10µM*	.	5.3%	.
COc1ccccc1NC(=O)Cc1csc(NC(=S)Nc2ccccc2)n1	.	12.6µM*	?	.	-24.9%
CCC(=O)n1nc(-c2ccc(Cl)cc2)nc1N	.	6.2%	.	.	.
[Hg+][c]1ccccc1	2µM*	.	.	2µM*	.
CC(=O)c1ccc(N2CCN(C(=O)CCC(=O)Nc3ccc4nc(N5CCN(C)CC5)cc(C)c4c3)CC2)cc1	?	8.91µM*	?	?	11.1%[46.1 µM]
CC(=O)C1CC[C@H]2C3CC[C@@H]4CC(O)CC[C@@]4(C)C3CC[C@]12C (some centres not stated)	-16.6%	.	.	-13.7%	.
COc1ccc(/C=N/NC(=O)c2cc(OC)c(OC)c(OC)c2)cc1CN1CCc2cc(OC)c(OC)cc2C1C (configuration not stated)	-16.3%	2µM*	14.1µM*	-11.3%	-20.1%
CC(C)CO/N=C1\C[C@@H](O)[C@@H](O)[C@@H]2[C@@H]3C(=O)N(C4CCCCC4)C(=O)[C@@H]3CC[C@@H]12	.	.	-13.9%[14.2 µM]	.	.
COc1cc(NC(=O)c2ccc3c(c2)OCO3)c2ncccc2c1	4.2%	?	-24.6%	-2.3%	21.1%
Clc1ccc(CNc2cc(-c3ccccc3)nc3nncn23)cc1	-10.0%	.	-14.6%[46.1 µM]	-25.2%	-1.3%[46.1 µM]
Cc1oc(-c2ccc(Cl)cc2)nc1CN1CCCN(C(=O)c2ccco2)CC1	-17.8%	?	?	-4.4%	7.4%
C=CCOc1ccccc1CN1CCC(Oc2ccc(C(=O)N3CCCCC3)cc2)CC1	-17.4%	.	3.16µM*	?	-17.5%
CC(=O)c1cccc(NC(=O)COC(=O)c2ccccc2OCc2cccc(Br)c2)c1	-9.7%	.	.	-19.5%	.
O=C(N/N=C/c1ccc(O)cc1)c1cc(-c2ccc3c(c2)OCO3)n[nH]1	-15.1%	?	7.94µM*	?	?
C=C(C)COc1ccc(-c2[nH]ncc2-c2ccc(OC)c(OC)c2)c(O)c1	10µM*	2µM*	1.58µM*	.	1.26µM*
N/C(=N\N=C\c1ccc(O)cc1)c1nonc1N	1.1%	-17.5%	20.6µM*	i	?
CC(C)(C)c1cc(C2=CSC3=NCCN23)cc(C(C)(C)C)c1O	.	5.62µM*	.	.	.
